In article PMC13494018:
Unmarked numbers belong to inactive results. How the calls were made is not given here.

Molecular target: CD276, Q5ZPR3
Sequence (Q5ZPR3 whole entry): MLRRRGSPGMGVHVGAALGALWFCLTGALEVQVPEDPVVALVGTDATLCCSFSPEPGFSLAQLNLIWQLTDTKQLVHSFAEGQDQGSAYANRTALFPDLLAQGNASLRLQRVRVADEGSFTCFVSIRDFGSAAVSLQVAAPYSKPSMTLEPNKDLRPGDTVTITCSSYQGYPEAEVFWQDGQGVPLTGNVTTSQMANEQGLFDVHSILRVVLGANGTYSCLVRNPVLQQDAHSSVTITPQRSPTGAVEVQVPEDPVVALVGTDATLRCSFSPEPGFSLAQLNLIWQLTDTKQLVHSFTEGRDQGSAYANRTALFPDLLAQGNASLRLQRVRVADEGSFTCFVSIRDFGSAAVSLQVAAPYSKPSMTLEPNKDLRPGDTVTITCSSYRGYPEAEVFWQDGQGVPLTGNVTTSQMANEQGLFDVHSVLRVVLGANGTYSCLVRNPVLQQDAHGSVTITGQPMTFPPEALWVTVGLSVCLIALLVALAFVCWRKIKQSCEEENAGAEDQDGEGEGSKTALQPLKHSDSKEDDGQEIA

Row | Binder | binding in a display sort
1 | design_621_7e0052dc-ae49-49a0-b99f-9f3ee649cc2f_687_dldesign_0_cycle1_af2pred (protein) ALEEALERLKKQAEEAEKAGDKEAAKLAKKGAEQMEKAKTDPVAAMQALLAAAAEADKLAPKVGKVANRVAIEAIRGANAIFRAAQ | not found
2 | design_621_7e0052dc-ae49-49a0-b99f-9f3ee649cc2f_591_dldesign_0_cycle1_af2pred (protein) GEEEEKKKEVIEKRQEVLKLLAEAVRVGMEADPELASKAASESLELIAKADKYLKEGKYEEALAELEKAKEYVEKMLKEAKALLAAKL | not found
3 | design_621_7e0052dc-ae49-49a0-b99f-9f3ee649cc2f_282_dldesign_0_cycle1_af2pred (protein) ARAKIVEAAKKAAKEAEAATTRGEVLVALAKAAAVFNRVGDAAGAARVSAAIVQATQLDAAEAKKLAVEVLTAIAEEAA | not found
4 | design_620_fbd04095-bef7-46a9-992d-f2cb8915922f_2199_dldesign_0_cycle1_af2pred (protein) AEAAAQAARASVAAARAAVKDARRIAENAKTPEQLESAKKVLEVARALAEDAERNAKAAGDEELVKLAEEARKEAEEAEKKVREKAEE | not found
5 | design_621_7e0052dc-ae49-49a0-b99f-9f3ee649cc2f_741_dldesign_0_cycle1_af2pred (protein) MEELKKAAEAAEKLAEVTLAIAKQADPKLAEKAKKLKEEVKKVYEEGKKDPSTAKEKLKELEKLSKEITELAAEASKLAVAKAA | not found
6 | design_621_7e0052dc-ae49-49a0-b99f-9f3ee649cc2f_1011_dldesign_0_cycle1_af2pred (protein) DLEKKAKEHLEKAKKLAEKAAASNAAEASVYLSQAIEEASKAVELAKKAGPELYKKYSEEATKLVQRASKAVMAKAQAAA | not found
7 | design_620_fbd04095-bef7-46a9-992d-f2cb8915922f_1950_dldesign_0_cycle1_af2pred (protein) GVAETLKRNLEAAERILKEGEELFETDPAAGAAKFKSAELLATGVVATAEADPSVPEEILKRAKELAKRAKEALEEAEKKVEELKA | not found
8 | design_621_7e0052dc-ae49-49a0-b99f-9f3ee649cc2f_501_dldesign_0_cycle1_af2pred (protein) GAEQVAFQTIVAGARHAARLENEEAAKEIAKVYADIAANLSKETQQKVLEAAKKIAKETEAGKKNGEIVVKELEKALEA | not found
9 | design_621_7e0052dc-ae49-49a0-b99f-9f3ee649cc2f_896_dldesign_0_cycle1_af2pred (protein) SAAAAAAAAAKAVAAKTAEALVKQAEALIKEAEKSTKEEGLKLRKAAAENYKLAGTLYEQAGDTATAKKLKEEGEKVEKEAEEKA | not found
10 | design_620_fbd04095-bef7-46a9-992d-f2cb8915922f_1915_dldesign_0_cycle1_af2pred (protein) NEDLKKAAELAKKAAQLAPQPEAAEVAAKAAEAAEKAVGPELGNYALALATLPPAARALGMSNLATSLEKLV | not found
11 | design_620_fbd04095-bef7-46a9-992d-f2cb8915922f_1927_dldesign_0_cycle1_af2pred (protein) AAAQAALEKMKALAEQALAEIKALSQKDQASIDQGIAVLSRTVTELMTAANQYPEVAAQYAQLAVDLLEQSSKYIRAGRARVAAKEAA | not found
12 | design_621_7e0052dc-ae49-49a0-b99f-9f3ee649cc2f_147_dldesign_0_cycle1_af2pred (protein) MEAAAEIALKTAKAMTKSAVAAAEAGNLEDARQIAETAKEILEATAKKVSPELAKKLKEAAKKATAEAEAAVKAAAARLAA | not found
13 | design_620_fbd04095-bef7-46a9-992d-f2cb8915922f_2436_dldesign_0_cycle1_af2pred (protein) EAAKEAEKAYKEAKEAAAAALAAADAAADKVPATAVDVLKRTVTANLKQAEKALKAGDAKAVKAQKKQLELLKEGAAAAA | not found
14 | design_621_7e0052dc-ae49-49a0-b99f-9f3ee649cc2f_375_dldesign_0_cycle1_af2pred (protein) SQAAQIALNAAKSLAENIKKYAEVMSEEEAKGAIELLYDLAKYAKKEDPELGKKAEKIAEEAKKYVEKVFKEKKEEEEK | not found
15 | design_621_7e0052dc-ae49-49a0-b99f-9f3ee649cc2f_1174_dldesign_0_cycle1_af2pred (protein) AEKDEIVEKLLRAAGTATYVAYAFKDDAATKAKATATNQKAREAIQLLGTDFSPEAVALAKEAIEDAEKLKAELEAAQA | not found
16 | design_621_7e0052dc-ae49-49a0-b99f-9f3ee649cc2f_1226_dldesign_0_cycle1_af2pred (protein) MEAEEYLEKAKEAAEKAKEAAAKGDLAAANAYLGKAIEYAAKAQEVGTPEIAEKANAELARAVKAVQAVAAKVAAA | not found
17 | design_620_fbd04095-bef7-46a9-992d-f2cb8915922f_2025_dldesign_0_cycle1_af2pred (protein) GLAEVLRASGLALEAYELAEKLAKENPEEGRKAFQEAARLSLRAAARALAIARAFPEIAEFALRLAQRLVELAAEAAEKARELEA | not found
18 | design_621_7e0052dc-ae49-49a0-b99f-9f3ee649cc2f_121_dldesign_0_cycle1_af2pred (protein) EEAERKARTAELLKEAIHLGFRGIAVGPEYIKEGAKKLEEAAKLLPEKKPLLEKMAELAKKAAESTPTEALQLTLEMIEIAKEVVE | not found
19 | design_621_7e0052dc-ae49-49a0-b99f-9f3ee649cc2f_590_dldesign_0_cycle1_af2pred (protein) SERKESVDAGVKAAADIGKYQAKEIAKEDPEKGAAYLKEVEETYEKALASSPEEAFALTNAAFRANAKLAAAAAAKKAAAA | not found

Row | Binder | binding in a display sort
20 | design_621_7e0052dc-ae49-49a0-b99f-9f3ee649cc2f_1278_dldesign_0_cycle1_af2pred (protein) AANAAEQAARLGKALASAAKNAIEAGNLESARKIAEVAVAAGEEAAELAVKYLEAEDPEAGKIFRELVEEEKARRAAEAA | not found
21 | design_621_7e0052dc-ae49-49a0-b99f-9f3ee649cc2f_606_dldesign_0_cycle1_af2pred (protein) DVAEVLVRTAQAVARQAQAAAALSPEEALAVAQANQQTVAVLLAAAKAAGSAEAVAAAQQAQATVAAVIAAAQARLAA | binds (active)
22 | design_621_7e0052dc-ae49-49a0-b99f-9f3ee649cc2f_1427_dldesign_0_cycle1_af2pred (protein) AAAAAEAAALAQINALTATAVAAAKDPATQPVANAALGQASALAIAQHKVDPAAGAKASQALAAGVEATAAARAAAKAAAAAAAA | not found
23 | design_621_7e0052dc-ae49-49a0-b99f-9f3ee649cc2f_505_dldesign_0_cycle1_af2pred (protein) AAAAAARAAALAVRDKYAAKAKEYAAEAEKYAPTDARVKELLDQGKAEAAKGDAALAAGDYAAAEGYYALAYAYYSAALNRALA | not found
24 | design_621_7e0052dc-ae49-49a0-b99f-9f3ee649cc2f_449_dldesign_0_cycle1_af2pred (protein) SSNVEKAKELARNLTESAALDPASGALAGRALLAAARNAAAALTPEQSAALAAELRAAVAANQPADPEARALFEQAAAVLAA | not found
25 | design_621_7e0052dc-ae49-49a0-b99f-9f3ee649cc2f_1041_dldesign_0_cycle1_af2pred (protein) DPAAVAAAEDMWAIAQQTWAAFTANAATITPAQARQYAAVFATAAVAMEDAARRVSPELAVGYRARAAEMRARAAAARAAAAA | not found
26 | design_620_fbd04095-bef7-46a9-992d-f2cb8915922f_1968_dldesign_0_cycle1_af2pred (protein) DAAVQAAVAAGQAAAERARETGERAREAGDEETAARLEALAQSVDILADGAAATKDAHAAATLQTLVRQAEREVEEAERRLEA | not found
27 | design_621_7e0052dc-ae49-49a0-b99f-9f3ee649cc2f_1261_dldesign_0_cycle1_af2pred (protein) AADSVALGQANAEAMLAVADPSQLPAAAAAIAAASPAVAERARRIGLRLAEAAGADVAAFRAAYDAAVAAAKA | not found
28 | design_620_fbd04095-bef7-46a9-992d-f2cb8915922f_2282_dldesign_0_cycle1_af2pred (protein) AAAEGQALVKQATAYAEEALRLAREGGDPEEVAAKLNLAATYAIKAMNLPATQAQGAKVMDYLGEVAREVAAIRAARAAA | not found
29 | design_621_7e0052dc-ae49-49a0-b99f-9f3ee649cc2f_624_dldesign_0_cycle1_af2pred (protein) AEAAKKKVEELLAKAKEEAKKALEDPANIEKYRAEMSKLIAEANRIGIASTPEVNTLAGSGIEEVLKLLDEAVKKAK | not found
30 | design_621_7e0052dc-ae49-49a0-b99f-9f3ee649cc2f_290_dldesign_0_cycle1_af2pred (protein) AAAALERAARIALAAAKAMLRTAEATGNAAAAAVAADLAAYAAATARAAGPALAPLAAEAEAVEARARALAA | not found
31 | design_621_7e0052dc-ae49-49a0-b99f-9f3ee649cc2f_452_dldesign_0_cycle1_af2pred (protein) EEDERRAEELRRRAEEMLEAAKRAASLPPAERARLLGEAARVVEEARELAERDPRYRPVYDLAVAAFNALATAVGRALAAAA | not found
32 | design_621_7e0052dc-ae49-49a0-b99f-9f3ee649cc2f_216_dldesign_0_cycle1_af2pred (protein) RMAEVAERIRRTAEEVREGDAETAVRLAAEVLELARREGNEASAHLAANALRAARAGDVERAVVYLEAAAEITALS | not found
33 | design_620_fbd04095-bef7-46a9-992d-f2cb8915922f_2277_dldesign_0_cycle1_af2pred (protein) GAAAERAALRDAALAEVDALLAAGAAAAAAAASPVAALLDAHRAAAEVIARLRERDPAAGEEVAAEAQARFSALLRQASASVVA | not found
34 | design_620_fbd04095-bef7-46a9-992d-f2cb8915922f_2412_dldesign_0_cycle1_af2pred (protein) ADGSRLTEAFRVAAEARRVGEEAGKLLGEEALEEAERAAAELRRLLAAAMRAMAAGTGADEAVNAALDAARAALAEFEERLKEAR | not found
35 | design_621_7e0052dc-ae49-49a0-b99f-9f3ee649cc2f_407_dldesign_0_cycle1_af2pred (protein) SEAQRLYDAAKTWADIANAAIQQAAADPSTAAVAVAAAKAAVASAKRLAEKAEKLAAKKPEYAPLAKDAKAAVAAAAAAAKAAAA | not found
36 | design_620_fbd04095-bef7-46a9-992d-f2cb8915922f_2334_dldesign_0_cycle1_af2pred (protein) LTEEEQKELIIDTIKGLAESAKQFAKASGDPELAKQAEKVAELAKKAIEVTKKGTLEDGVKALSEVSKATMEVAKAA | not found
37 | design_621_7e0052dc-ae49-49a0-b99f-9f3ee649cc2f_162_dldesign_0_cycle1_af2pred (protein) MGELFAALIEAMRLASEAARLAKAGEKEEAKEKLEKALKLVGEVAKATGTTAIYDETAKKAEASSLEEAARAVMSGAAKIISEAAKKA | not found
38 | design_620_fbd04095-bef7-46a9-992d-f2cb8915922f_2241_dldesign_0_cycle1_af2pred (protein) AEKVRELADQMVAIAREAAEKGLSPAEIGAANGQVVDLLEEAYRLAKESGASQEVLDYLNAKNAEANRLLLAAQRA | not found
